# Test results taken from the supplement of paper PMC9694430.
# Counter-ions that a name gives are not always drawn.
# Tests used:
# Assay in all cases: thermal shift delta Tm vs DMSO control; higher = stronger stabilization (binding)
# Conditions in all cases: 12.5 µM; protein concentration 2 µM
# [1] = test system: LOC_OS02G45750-cb003
# How it was run: (§1)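 Heating from 25°C to 95°C at 0.05°C/s, fluorescence was recorded for 19.5 μl wells of 2 μM E. coli-expressed, purified rice kinase domain in 100 mM potassium phosphate pH 7.5, 150 mM NaCl, 10% glycerol and 5 × SYPRO Orange with compound in DMSO. Boltzmann fits gave melting temperatures for this differential scanning fluorimetry assay. The shift reported is the mean of three replicates against the DMSO-only protein.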
# [2] = test system: LOC_OS02G54510-cb004
# How it was run: as §1
# [3] = test system: LOC_OS03G04050-cb001
# How it was run: as §1
# [4] = test system: LOC_OS03G12390-cb001
# How it was run: as §1
# [5] = test system: LOC_OS03G27990-cb004
# How it was run: as §1
# [6] = test system: LOC_OS03G50450-cb001
# How it was run: as §1
# [7] = test system: LOC_OS03G50810-cb003
# How it was run: as §1
# [8] = test system: LOC_OS04G35114-cb001
# How it was run: as §1
# [9] = test system: T1, LOC_OS04G38480-cb003
# T1 sequence (whole entry): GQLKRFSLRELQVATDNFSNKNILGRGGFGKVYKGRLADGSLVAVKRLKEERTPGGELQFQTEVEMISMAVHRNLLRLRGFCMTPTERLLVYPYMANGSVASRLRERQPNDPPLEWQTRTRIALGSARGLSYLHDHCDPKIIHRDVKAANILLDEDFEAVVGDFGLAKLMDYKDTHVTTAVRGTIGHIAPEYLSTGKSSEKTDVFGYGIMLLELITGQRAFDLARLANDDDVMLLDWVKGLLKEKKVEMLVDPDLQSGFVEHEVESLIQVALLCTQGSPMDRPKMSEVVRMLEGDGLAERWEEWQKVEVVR
# How it was run: as §1
# [10] = test system: T2, LOC_OS04G41100-cb001
# T2 sequence (whole entry): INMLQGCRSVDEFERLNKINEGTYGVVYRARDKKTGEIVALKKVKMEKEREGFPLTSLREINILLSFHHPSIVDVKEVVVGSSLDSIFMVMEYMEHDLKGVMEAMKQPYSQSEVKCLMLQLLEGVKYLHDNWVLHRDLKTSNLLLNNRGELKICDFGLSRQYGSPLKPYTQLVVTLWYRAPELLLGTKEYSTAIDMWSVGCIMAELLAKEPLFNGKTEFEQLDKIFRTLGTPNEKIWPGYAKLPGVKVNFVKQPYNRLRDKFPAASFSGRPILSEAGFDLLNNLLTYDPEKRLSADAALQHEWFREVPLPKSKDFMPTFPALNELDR
# How it was run: as §1
# 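Note: purified Escherichia coli-expressed rice kinase domain construct.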
SMILES,thermal shift delta Tm [1] [°C],thermal shift delta Tm [2] [°C],thermal shift delta Tm [3] [°C],thermal shift delta Tm [4] [°C],thermal shift delta Tm [5] [°C],thermal shift delta Tm [6] [°C],thermal shift delta Tm [7] [°C],thermal shift delta Tm [8] [°C],thermal shift delta Tm [9] [°C],thermal shift delta Tm [10] [°C]
Oc1cc(CNC(=S)/C=C/c2cc(O)c(O)c(Br)c2)cc(O)c1O,0.11,-0.88,0.71,0.57,0.49,0.42,0.39,-1.08,0,-0.03
CNC(=O)c1cc(Oc2ccc3nc(N[C@@H]4CCCC[C@H]4O)sc3c2)ccn1,0.99,-0.11,0.37,0.22,0.15,0.65,0.6,0.24,1.59,0.59
C[C@@H](NC(=O)c1ncnc(N)c1Cl)c1ncc(C(=O)Nc2cc(C(F)(F)F)c(Cl)cn2)s1,0.64,6.43,0.36,0.49,0.28,0.42,-0.01,0.39,0.76,0.71
COc1cc(Nc2ncc(F)c(Nc3ccc4c(n3)N(COP(=O)(O)O)C(=O)C(C)(C)O4)n2)cc(OC)c1OC [Fostamatinib (R788)],4.51,2.89,0.44,7.17,2.16,10.5,3.97,3.46,4.1,0.47
CCc1cc(Nc2nccc(-c3c(-c4ccc(OC)c(C(=O)Nc5c(F)cccc5F)c4)nc4ccccn34)n2)c(OC)cc1N1CCC(N2CCN(S(C)(=O)=O)CC2)CC1,-0.02,0.08,0.66,0.08,0.49,0.27,0.2,0.36,0.7,0.67
Cc1cc(Nc2cc(Cl)nc(Oc3ccc([N+](=O)[O-])cc3)n2)n[nH]1 [Autophinib],1.3,0.33,0.63,0.34,0.56,0.75,0.7,0.47,1.06,1.26
"O=c1cc(-c2ccccc2)oc2c(O)c(O)ccc12 [7,8-Dihydroxyflavone]",1.01,0.54,1.54,0.5,0.49,0.77,0.46,-0.74,0.33,-0.06
CCOc1ccn(-c2ccc(F)cc2)c(=O)c1C(=O)Nc1ccc(Oc2ccnc(N)c2Cl)c(F)c1,1.27,0.13,0.16,0.96,0.05,0.3,0.47,1.17,1.53,2.01
CC[C@@H]1C(=O)N(C)c2cnc(Nc3ccc(C(=O)N[C@H]4CC[C@H](N5CCN(CC6CC6)CC5)CC4)cc3OC)nc2N1C(C)C [Volasertib (BI 6727)],1.95,0.58,0.68,0.73,0.69,1.23,0.54,1,0.84,0.24
CC(C)n1ncnc1-c1cn2c(n1)-c1ccc(O[C@@H](C)C(N)=O)cc1OCC2,0.39,0.04,0.37,0.09,0.14,0.37,0.53,0.71,0.74,0.13
O=C1NC(=O)C(=Cc2ccc(-c3ccc(F)cc3)o2)S1 (stereo in doubt),0.93,0.18,0.6,0.59,0.53,0.23,0.29,1.05,0.83,0.69
COc1cc2c3cc1Oc1c(OC)c(OC)cc4c1[C@@H](Cc1ccc(O)c(c1)Oc1ccc(cc1)C[C@@H]3N(C)CC2)N(C)CC4 [Berbamine (dihydrochloride)],0,-0.14,0.28,-0.42,-0.08,0.16,-0.29,0.22,0.37,0.23
O=C(Nc1c[nH]nc1-c1nc2ccc(CN3CCOCC3)cc2[nH]1)NC1CC1,8.3,2.96,1.22,7.72,6.08,3.92,6.02,5.39,3.78,8.54
COc1cc2ncc(-c3ccccc3)nc2cc1OC [Tyrphostin AG 1296],4.58,-0.11,0.13,0.49,0.74,0.48,1.56,3.93,0.73,0.13
CCCCCCCCCCCCCCCCCCOP(=O)([O-])OC1CC[N+](C)(C)CC1 [Perifosine (KRX-0401)],-1.3,-1.77,-3.06,-3.5,-2.47,-2.45,-1.54,-3.56,-0.3,-0.69
OC(c1cc(-c2ccc(Cl)cc2)nc2ccccc12)C1CCCCN1 (stereo not given) [Vacquinol-1],1.11,-0.34,0.42,0.39,0.57,1.11,0.65,0.88,1.95,0.59
COc1nccc(-c2c(-c3ccc(F)cc3)ncn2C2CCC(O)CC2)n1 (stereo not given),0.57,-0.06,0.08,0.08,0.19,0.52,0.48,0.56,1.13,0.51
CC(C)c1c2cc(-c3ccnc(NC4CCC(NC5CCOCC5)CC4)n3)ccc2nn1C (stereo not given),1.08,0.06,0.41,0.78,0.18,0.03,1.01,2.72,0.69,6.52
N[C@@H]1CCCN(c2c(/C=C3\SC(=O)NC3=O)cccc2-c2ccccc2)C1,0.09,-0.11,0.23,-0.15,0.47,0.53,0.13,0.97,0.39,0.61
CC(C)N(CCC(=O)c1ccc2ccccc2c1)Cc1ccccc1,-0.52,-0.55,0.06,-6.73,-1,0.58,-1.55,-1.2,0.27,2.52
